Drawing on PubChem BioAssay (Tox21), this text covers Potency for 20 molecules.

Assay [1] in a line: qHTS RealTime-Glo MT Cell Viability Assay in HEK293 cells - 0 hour (AID 1224880). Also: top concentration of the series differs between compounds; nearly all actives have a fitted effect of over 45% in size. The method in brief: (§1)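 qHTS format; HEK293 cells with NanoLuc/prosubstrate reagent, 37 C/5% CO2 for 5 h pre-dosing; compounds 23 nL in DMSO; luminescence at each time point reflects viable cells.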
(Quantitative high-throughput screening tests each substance at several concentrations.)

Assay [2] in a line: A CellTox Green Cytotoxicity Assay to monitor cytotoxicity in HEK293 cells - 32 hour (AID 1224881). Also: nearly all actives have a fitted effect of over 40% in size. Put shortly:
(§2)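 Each value comes from one timepoint of a single continuous run in which HEK293 cells with CellTox Green were exposed to compound for up to 40 h at 37 C, dye fluorescence rising with cell death.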

Assay [3] can be described thus: A CellTox Green Cytotoxicity Assay to monitor cytotoxicity in HepG2 cells - 0 hour (AID 1224882). Also: nearly all actives have a fitted effect of over 35% in size. Also: potency is read from the fitted curve at half-maximal effect. Put shortly:
(§3)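 Continuous culture of HepG2 cells with a membrane-impermeant DNA dye; rising fluorescence marks dead cells. Compound exposure lasted up to 40 h at 37 C, with reads every 8 h from 0 h.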

Assay [4] in a line: A CellTox Green Cytotoxicity Assay to monitor cytotoxicity in HEK293 cells - 8 hour (AID 1224884). Also: nearly all actives have a fitted effect of over 35% in size. The method in brief: as §2
The nature of assay [5]: qHTS RealTime-Glo MT Cell Viability Assay in HepG2 cells - 16 hour (AID 1224885). Also: nearly all actives have a fitted effect of over 50% in size. The method in brief: (§4)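 HepG2 cells were seeded at 600 cells/well together with NanoLuc luciferase and a cell-permeant prosubstrate, preincubated 5 h at 37 C/5% CO2, then pin-dosed with compounds in DMSO. Nonlytic luminescence from viable cells was read at each time point.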
Assay [6] in a line: qHTS RealTime-Glo MT Cell Viability Assay in HEK293 cells - 24 hour (AID 1224886). Also: top concentration of the series differs between compounds; nearly all actives have a fitted effect of over 50% in size. The method in brief:
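HEK293 cells were seeded at 600 cells/well together with NanoLuc luciferase and cell-permeant prosubstrate, preincubated 5 h at 37 C/5% CO2, then given compound in DMSO by pintool. Luminescence from viable-cell prosubstrate reduction was read repeatedly over 40 h.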

Assay [7] can be described thus: A CellTox Green Cytotoxicity Assay to monitor cytotoxicity in HEK293 cells - 16 hour (AID 1224888). Also: nearly all actives have a fitted effect of over 35% in size. The method in brief:
as §2

A short description of assay [8]: qHTS RealTime-Glo MT Cell Viability Assay in HepG2 cells - 0 hour (AID 1224889). Also: nearly all actives have a fitted effect of over 50% in size. Put shortly: as §4
The nature of assay [9]: qHTS RealTime-Glo MT Cell Viability Assay in HEK293 cells - 8 hour (AID 1224887). Also: top concentration of the series differs between compounds; nearly all actives have a fitted effect of over 50% in size. Put shortly:
as §1

Assay [10] in a line: A CellTox Green Cytotoxicity Assay to monitor cytotoxicity in HepG2 cells - 32 hour (AID 1224883). Also: nearly all actives have a fitted effect of over 50% in size. The method in brief:
as §3

SMILES strings stand for the structures. Unmarked numbers belong to inactive results. Results filed as inconclusive are left out. The source made the active and inactive calls. Calls follow the shape of the dose curve; as a rule, active = well fitted curve in the direction sought with a large enough effect in the repeat runs; inconclusive = weak or mixed curves; inactive = no such curve, though single readings can be large; an effect the other way counts as inactive or inconclusive.

Consider `CC(C)(O)c1coc(S(=O)(=O)NC(=O)Nc2c3c(cc4c2CCC4)CCC3)c1`, for which the Potency entry in assay [1], in assay [2], in assay [3], in [4], in assay [5] and in assay [6] was “inactive” in each case. For the same molecule, the Potency result in assay [7] and in assay [8] was “inactive” each time.
`CC(=O)OCCC1CCCCC1`: the Potency result in assay [1], in assay [2], in assay [3], in assay [4], in [5] and in assay [6] was “inactive” throughout. Besides, the Potency entry in [9], in [7] and in assay [8] was “inactive” in each case.
With `O=C(Oc1ccccc1)c1ccc2ccccc2c1O`, the Potency result in assay [1], in assay [2], in assay [3], in [4], in assay [5] and in [7] was “inactive” in each case. Besides, the Potency result in assay [8] was “inactive”.
For the molecule `Cc1cc(CCCOc2c(C)cc(-c3noc(C(F)(F)F)n3)cc2C)on1`, the Potency entry in assay [1], in [2], in assay [3], in assay [10], in assay [5] and in assay [7] was “inactive” each time. Also, the Potency result in assay [8] was “inactive”.
As for `C1=CCC2CC=CC2C1` (centres undefined), the Potency result in assay [1], in [2], in assay [3], in [10], in [6] and in [7] was “inactive” in each case. Moreover, the Potency entry in [8] was “inactive”.
Regarding `CC1CCc2nccnc21` (centres undefined), the Potency result in assay [1], in assay [2], in assay [3], in [10], in assay [6] and in assay [7] was “inactive” each time.
For `CCC(CO)(CO)[N+](=O)[O-]`, the Potency result in assay [1], in assay [2], in [3], in assay [4], in [6] and in assay [7] was “inactive” in each case. In addition, the Potency entry in [8] is “inactive”.
As to `COc1ccc(C2C(=O)c3ccccc3C2=O)cc1`, the Potency entry in assay [1], in [2], in [3], in [10], in assay [6] and in assay [9] was “inactive” each time. Also, the Potency result in [7] and in [8] was “inactive” throughout.
As to `O=C(O)CO`, the Potency entry in [1], in assay [2], in [3], in [4], in assay [5] and in assay [6] was “inactive” throughout. Further, the Potency result in [9], in [7] and in assay [8] was “inactive” each time.
For the molecule `CC(CCc1ccc(O)cc1)NCCc1ccc(O)c(O)c1` (centres undefined), the Potency entry in assay [1], in assay [2], in assay [10], in assay [4], in assay [5] and in assay [6] was “inactive” throughout. The Potency entry in assay [9], in [7] and in assay [8] was “inactive” throughout.
In the case of `O=NN(CCCl)C(=O)NCCCl`, the Potency entry in assay [1], in assay [2], in [4], in assay [5], in assay [6] and in [9] was “inactive” each time. The Potency entry in assay [7] and in [8] was “inactive” throughout. Besides, the Potency in [3] was 5.35 µM (active).
With `Nc1cccc2c(N)cccc12`, the Potency entry in assay [1], in [2], in assay [3], in assay [9], in assay [7] and in assay [8] was “inactive” in each case.
On to `O=C1NC(=O)c2cccc3cccc1c23`, for which the Potency entry in assay [1], in assay [2], in assay [10], in assay [4], in [5] and in assay [6] was “inactive” throughout. Besides, the Potency result in assay [9], in assay [7] and in assay [8] was “inactive” throughout.
With `CCCC(=O)OC(=O)CCC`, the Potency result in [1], in [2], in [3], in assay [10], in assay [5] and in assay [6] was “inactive” throughout. Besides, the Potency entry in assay [9], in assay [7] and in assay [8] was “inactive” in each case.
As for `CC(=O)C(C)=O`, the Potency result in assay [1], in assay [2], in assay [3], in [4], in assay [5] and in assay [6] was “inactive” in each case. The Potency entry in assay [9], in assay [7] and in assay [8] was “inactive” throughout.
On to `O=C1[C@@H]2[C@H]3CC[C@H](C3)[C@@H]2C(=O)N1CCCCN1CCN(c2ncccn2)CC1`, for which the Potency entry in [1], in assay [2], in assay [3], in [6], in assay [7] and in assay [8] was “inactive” in each case.
Turning to `CC(C)(C)CCCCCCOC(=O)c1ccccc1C(=O)OCCCCCCC(C)(C)C`, the Potency result in [1], in assay [2], in [10], in assay [4], in [5] and in assay [6] was “inactive” in each case. Moreover, the Potency entry in [9], in assay [7] and in [8] was “inactive” throughout.
Consider `CCCCCCCCCCCCCC(=O)OCC(O)CO` (centres undefined), for which the Potency entry in assay [1], in [10], in assay [4], in assay [5], in assay [6] and in [9] was “inactive” each time. The Potency entry in assay [8] was “inactive”.
As for `COC1CCC=CO1` (centres undefined), the Potency result in assay [1], in assay [2], in assay [10], in [4], in assay [5] and in assay [6] was “inactive” throughout. In addition, the Potency entry in assay [9], in assay [7] and in assay [8] was “inactive” throughout.
Consider `CCOCCC(=O)OCC`, for which the Potency result in assay [2], in assay [3], in assay [10], in [4], in [5] and in assay [6] was “inactive” in each case. Further, the Potency result in [9], in assay [7] and in [8] was “inactive” each time.
